Activity calls are given as the source filed them.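 Rule for the calls, unless noted: active = inhibition above 20% together with a positive visual image hit; inconclusive = visual image hit but inhibition not above 20%; inactive = no visual image hit.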
Experiment: inhibitors of TNFa-induced NFkB p65 translocation, primary screen, imaging, HUVEC, MLSMR starter and 10KST1 sets (AID 438);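 note: compound added about 3h40 before a 20 min TNFalpha stimulation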;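 for inhibition: signal is the nuclear over cytoplasmic p65 intensity ratio per well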
Conditions: HUVEC TNFa-induced p65 nuclear translocation; cell count: measured here: nuclei count (cytotoxicity indicator), at 2.08 µM; inhibition: at 2 µM, stronger effect = higher value, 0% TNFa-plus-vehicle, 100% no-TNFa wells

| SMILES | inhibition | cell count |
| --- | --- | --- |
| Cn1cnc2cc(NC(=O)c3ccc(Cl)cc3)ccc21 | 6.9% (inactive) | 829 |
| CC(=O)NCC(=O)N(Cc1ccco1)C1(C(=O)NC2CCCCC2)CCCCC1 | 5.7% (inactive) | 571 |
| COc1ccc2[nH]c(=O)c(CN(Cc3cccs3)S(=O)(=O)c3cccc4nsnc34)cc2c1 | -4.2% (inactive) | 510 |
| Cc1ccc2oc(=O)c3cnn(CC(=O)NCCC(C)C)c3c2c1 | -3.9% (inactive) | 618 |
| CC12CCC(C(=O)N3CCCCC3)(CC1=O)C2(C)C (stereo unspecified) | 2% (inactive) | 483 |
| CC1(C)CC(=O)C=C(Nc2ccc(OCC(F)(F)C(F)F)cc2)C1 | -0.3% (inactive) | 362 |
| Cc1cc(C)cc(-n2nnc(C(=O)NCc3ccco3)c2N)c1 | 0.2% (inactive) | 500 |
| CC(C)Oc1ccc(N2CC(C(=O)Nc3ccccc3F)CC2=O)cc1 (stereo unspecified) | 3.6% (inactive) | 804 |
| O=C(Nc1nccs1)c1cccc(NC(=O)C2CC2)c1 | -0.5% (inactive) | 411 |
| CCOc1ccccc1C(=O)Nc1nnc(CC)s1 | -12% (inactive) | 537 |
| COc1ccc(C(=O)N2CCN(S(=O)(=O)c3cc(Cl)ccc3OC)CC2)cc1 | 7.3% (inactive) | 398 |
| [N-]=[N+]=CC(=O)CC(c1ccccc1)N1C(=O)c2ccccc2C1=O (stereo unspecified) | 0.5% (inactive) | 229 |
| O=C(O)c1c(Cl)c(Cl)c(Cl)c(Cl)c1C(=O)N1CCOCC1 | -10.7% (inactive) | 530 |
| CCOc1ccccc1OCC(=O)NCc1ccco1 | -3.4% (inactive) | 375 |
| CC1CCN(Cc2ccc(NC(=O)C3CCN(c4nnc(-n5cccc5)s4)CC3)cc2)CC1 | -3% (inactive) | 720 |
| Cc1cc(Oc2ccc(Cl)cc2)nc(-c2ccccc2O)n1 | 11.3% (inactive) | 612 |
| C=C(C)Cn1c(N2CCN(CC)CC2)nc2c1c(=O)[nH]c(=O)n2C | 14% (inactive) | 441 |
| CCOCCc1nnc(NC(=O)c2ccc(OC)c(OC)c2)s1 | 9.1% (inactive) | 578 |
| COc1cc(CN2CCN(C(=O)CC(C)C)CC2)cc(OC)c1O | -11% (inactive) | 642 |
| c1ccc2c(c1)sc1nnnn12 | -2.1% (inactive) | 375 |

| SMILES | inhibition | cell count |
| --- | --- | --- |
| COC(=O)c1cc(Br)c(=O)n(-c2ccc(OC)cc2)c1 | -0.5% (inactive) | 542 |
| COc1cc(C(=O)N2CCC(NC(=O)C(Cc3ccc(C)cc3)NC(C)=O)CC2)cc(OC)c1OC (stereo unspecified) | -6.1% (inactive) | 666 |
| Cc1ccccc1NS(=O)(=O)c1cc(S(C)(=O)=O)ccc1Cl | 7.7% (inactive) | 552 |
| COc1ccccc1OCCOc1ccccc1/C=N/n1cnnc1 | -3.8% (inactive) | 375 |
| CCc1nnc(NC(=O)CSc2nnc3scc(-c4ccc(C)cc4)n23)s1 | -32.6% (inactive) | 684 |
| Cn1c(/C=N/n2cnnc2)nc2ccccc21 | 3.5% (inactive) | 448 |
| CC1CN(C(=O)c2cc3cc(Cl)cc(Cl)c3oc2=O)CC(C)O1 (stereo unspecified) | 5.6% (inactive) | 365 |
| C=CCOc1nc2c(c(=O)n(C)c(=O)n2C)n1C | 1% (inactive) | 339 |
| CCOc1cccc(C(=O)N(Cc2ccco2)C2CCS(=O)(=O)C2)c1 (stereo unspecified) | 9.6% (inactive) | 609 |
| Cn1c(COc2ccc(Cl)cc2)nnc1SCC(=O)NC1CCCCC1 | -1.3% (inactive) | 328 |
| Cc1cccc2cc(COC(=O)C(C)(C)C)c(=O)[nH]c12 | 5.1% (inactive) | 364 |
| Cc1cccc(-c2c3c(=O)n(C)c(=O)n(C)c3cn2-c2ccc(O)cc2)c1 | -2.8% (inactive) | 363 |
| Cc1ccc(CN2C(=O)CCC2C(=O)NCCCN2CCC(C)CC2)cc1 (stereo unspecified) | -7.4% (inactive) | 379 |
| Cc1cccc(Nc2nc(N)nc(CN3CCC(C(N)=O)CC3)n2)c1C | -4.3% (inactive) | 720 |
| COc1cc(OC)nc(NC(=O)CSc2nc3ccccc3o2)n1 | -0.3% (inactive) | 740 |
| CCCC(c1nnnn1Cc1ccc(OC)cc1)N1CCN(c2ccccc2OC)CC1 (stereo unspecified) | 12.3% (inactive) | 257 |
| COc1cccc(N2CCN(Cc3nc(N)nc(Nc4ccccc4)n3)CC2)c1 | -12.5% (inactive) | 463 |
| Cc1nc2ccc(Br)cn2c1NC(C)(C)C | 12.8% (inactive) | 209 |
| O=C(Nc1ccc(Cl)c(C(F)(F)F)c1)N1CCCC(O)C1 (stereo unspecified) | 4.5% (inactive) | 356 |

Experiment: inhibitors of mutant huntingtin aggregation, primary screen, imaging, exon1htt(103Q)mCFP cells, high-content imaging (AID 483;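 active = visual image review flags a hit and inhibition of aggregation exceeds 20%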;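 note: compound exposure lasted 3 days before fixation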;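 for nuclei count: percent of the per-plate median nuclei count of sample wells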)
Conditions: exon1htt(103Q)mCFP cell line, aggregate imaging, at 2 µM; inhibition of aggregation: stronger effect = higher value; nuclei count: measured here: cell count, toxicity

| SMILES | nuclei count | inhibition of aggregation |
| --- | --- | --- |
| Cn1cnc2cc(NC(=O)c3ccc(Cl)cc3)ccc21 | 74.5% | 22.8% (inactive) |
| CC(=O)NCC(=O)N(Cc1ccco1)C1(C(=O)NC2CCCCC2)CCCCC1 | 132% | 19.5% (inactive) |
| COc1ccc2[nH]c(=O)c(CN(Cc3cccs3)S(=O)(=O)c3cccc4nsnc34)cc2c1 | 110% | -15.3% (inactive) |
| Cc1ccc2oc(=O)c3cnn(CC(=O)NCCC(C)C)c3c2c1 | 124% | -7.6% (inactive) |
| CC12CCC(C(=O)N3CCCCC3)(CC1=O)C2(C)C (stereo unspecified) | 99.5% | -4.8% (inactive) |
| CC1(C)CC(=O)C=C(Nc2ccc(OCC(F)(F)C(F)F)cc2)C1 | 110% | -25.2% (inactive) |
| Cc1cc(C)cc(-n2nnc(C(=O)NCc3ccco3)c2N)c1 | 119% | -20.1% (inactive) |
| CC(C)Oc1ccc(N2CC(C(=O)Nc3ccccc3F)CC2=O)cc1 (stereo unspecified) | 103% | -2% (inactive) |
| O=C(Nc1nccs1)c1cccc(NC(=O)C2CC2)c1 | 98% | -6.6% (inactive) |
| CCOc1ccccc1C(=O)Nc1nnc(CC)s1 | 59.9% | 12.2% (inactive) |
| COc1ccc(C(=O)N2CCN(S(=O)(=O)c3cc(Cl)ccc3OC)CC2)cc1 | 64.6% | -29.4% (inactive) |
| [N-]=[N+]=CC(=O)CC(c1ccccc1)N1C(=O)c2ccccc2C1=O (stereo unspecified) | 58.6% | 10.4% (inactive) |
| O=C(O)c1c(Cl)c(Cl)c(Cl)c(Cl)c1C(=O)N1CCOCC1 | 112% | -17.6% (inactive) |
| CCOc1ccccc1OCC(=O)NCc1ccco1 | 101% | 2.9% (inactive) |
| CC1CCN(Cc2ccc(NC(=O)C3CCN(c4nnc(-n5cccc5)s4)CC3)cc2)CC1 | 50.5% | 13.7% (inactive) |
| Cc1cc(Oc2ccc(Cl)cc2)nc(-c2ccccc2O)n1 | 73.2% | 4.5% (inactive) |
| C=C(C)Cn1c(N2CCN(CC)CC2)nc2c1c(=O)[nH]c(=O)n2C | 81.9% | -6.4% (inactive) |
| CCOCCc1nnc(NC(=O)c2ccc(OC)c(OC)c2)s1 | 97.6% | -18.6% (inactive) |
| COc1cc(CN2CCN(C(=O)CC(C)C)CC2)cc(OC)c1O | 99.7% | -4.6% (inactive) |
| c1ccc2c(c1)sc1nnnn12 | 112% | -24.6% (inactive) |

| SMILES | nuclei count | inhibition of aggregation |
| --- | --- | --- |
| COC(=O)c1cc(Br)c(=O)n(-c2ccc(OC)cc2)c1 | 108% | -13.6% (inactive) |
| COc1cc(C(=O)N2CCC(NC(=O)C(Cc3ccc(C)cc3)NC(C)=O)CC2)cc(OC)c1OC (stereo unspecified) | 56.4% | 22.1% (inactive) |
| Cc1ccccc1NS(=O)(=O)c1cc(S(C)(=O)=O)ccc1Cl | 102% | -3% (inactive) |
| COc1ccccc1OCCOc1ccccc1/C=N/n1cnnc1 | 94.1% | -14.3% (inactive) |
| CCc1nnc(NC(=O)CSc2nnc3scc(-c4ccc(C)cc4)n23)s1 | 96.5% | 9.1% (inactive) |
| Cn1c(/C=N/n2cnnc2)nc2ccccc21 | 114% | -4.4% (inactive) |
| CC1CN(C(=O)c2cc3cc(Cl)cc(Cl)c3oc2=O)CC(C)O1 (stereo unspecified) | 104% | 1% (inactive) |
| C=CCOc1nc2c(c(=O)n(C)c(=O)n2C)n1C | 113% | -1.3% (inactive) |
| CCOc1cccc(C(=O)N(Cc2ccco2)C2CCS(=O)(=O)C2)c1 (stereo unspecified) | 107% | 2.4% (inactive) |
| Cn1c(COc2ccc(Cl)cc2)nnc1SCC(=O)NC1CCCCC1 | 91.8% | 19.6% (inactive) |
| Cc1cccc2cc(COC(=O)C(C)(C)C)c(=O)[nH]c12 | 102% | 2.3% (inactive) |
| Cc1cccc(-c2c3c(=O)n(C)c(=O)n(C)c3cn2-c2ccc(O)cc2)c1 | 90.3% | 30.8% (inactive) |
| Cc1ccc(CN2C(=O)CCC2C(=O)NCCCN2CCC(C)CC2)cc1 (stereo unspecified) | 85.5% | 19.6% (inactive) |
| Cc1cccc(Nc2nc(N)nc(CN3CCC(C(N)=O)CC3)n2)c1C | 108% | -5.8% (inactive) |
| COc1cc(OC)nc(NC(=O)CSc2nc3ccccc3o2)n1 | 102% | -30.6% (inactive) |
| CCCC(c1nnnn1Cc1ccc(OC)cc1)N1CCN(c2ccccc2OC)CC1 (stereo unspecified) | 101% | -3.4% (inactive) |
| COc1cccc(N2CCN(Cc3nc(N)nc(Nc4ccccc4)n3)CC2)c1 | 84.7% | 18.2% (inactive) |
| Cc1nc2ccc(Br)cn2c1NC(C)(C)C | 103% | -17.9% (inactive) |
| O=C(Nc1ccc(Cl)c(C(F)(F)F)c1)N1CCCC(O)C1 (stereo unspecified) | 106% | -4.8% (inactive) |
